From PubChem BioAssay AID1619 (SRMLSC, 2009)
Out of some 220,000 compounds screened, about 830 (0.38%) were called active.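 Rule for the calls: active = compound inhibiting the enzyme by more than half at any dose during confirmatory dose-response retesting; inconclusive = strong single-dose inhibitors picked by rank but not retested; inactive = the rest.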 Only a sample is shown. Entries with a potency or affinity are not part of this list.

The molecules below were run against Leucine aminopeptidase (Plasmodium falciparum (isolate 3D7)) (UniProt Q8IL11) (assay: P. falciparum M17LAP inhibitors, primary screen, biochemical, fluorogenic H-Leu-NHMec substrate, 1536-well (AID 1619;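 note: plate controls were full reaction with DMSO carrier for no effect and no enzyme background for full effect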)). Settings: recombinant M17LAP, H-Leu-NHMec fluorogenic kinetic assay; at 30 µM; active compounds read high.
Chain of Leucine aminopeptidase (Plasmodium falciparum (isolate 3D7)) (Q8IL11 whole entry, looked up): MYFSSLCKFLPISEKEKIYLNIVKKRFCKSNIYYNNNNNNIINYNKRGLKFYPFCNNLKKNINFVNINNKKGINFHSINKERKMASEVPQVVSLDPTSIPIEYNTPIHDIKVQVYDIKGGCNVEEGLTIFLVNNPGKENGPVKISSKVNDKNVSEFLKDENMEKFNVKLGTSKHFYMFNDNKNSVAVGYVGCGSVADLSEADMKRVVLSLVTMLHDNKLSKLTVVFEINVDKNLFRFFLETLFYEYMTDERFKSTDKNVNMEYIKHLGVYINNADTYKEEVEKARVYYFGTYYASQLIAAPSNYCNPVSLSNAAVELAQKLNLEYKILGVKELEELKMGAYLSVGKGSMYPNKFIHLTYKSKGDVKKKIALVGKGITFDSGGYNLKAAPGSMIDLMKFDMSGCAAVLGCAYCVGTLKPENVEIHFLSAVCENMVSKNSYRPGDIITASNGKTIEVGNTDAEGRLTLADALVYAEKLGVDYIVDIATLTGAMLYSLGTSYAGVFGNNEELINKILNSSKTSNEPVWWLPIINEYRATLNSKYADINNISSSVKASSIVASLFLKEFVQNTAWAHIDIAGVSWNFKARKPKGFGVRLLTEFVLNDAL

inhibition, inactive:
COc1ccccc1-c1noc(-c2cccnc2)n1 -3.7%, CCOC(=O)c1[nH]c(C)c(C(=O)N2CCc3c([nH]c4ccccc34)C2c2ccccn2)c1C (stereo unspecified) -1.65%, COC(=O)C(C(=O)NCC1CCCO1)C1CCCCCC1 (stereo unspecified) 13.6%, CCC(Sc1nc2ccccc2s1)C(=O)Nc1nnc(C)s1 (stereo unspecified) 22.9%, COC(=O)CSC(C)C(=O)Nc1nnc(C(C)C)s1 (stereo unspecified) -2.42%, CCc1nnc(NC(=O)C(C)C)s1 -5.28%, CC(C)c1nnc(NC(=O)CSc2nc3ccccc3s2)s1 -2.5%, CCOC(=O)CSC(CC)C(=O)Nc1nnc(C(C)C)s1 (stereo unspecified) 20.9%, CCc1nnc(NC(=O)C(CC)c2ccccc2)s1 (stereo unspecified) -2.8%, Cc1cc(-c2ccco2)n(CC(=O)NCCN(C)C)n1 -1.86%, CCCCNC(=O)NC12CC3CC(CC(C3)C1)C2 3.38%, S=C(Nc1ccccc1Cl)NC1CC2CCCC(C1)N2C1CC1 (stereo unspecified) 19.9%, COc1ccc(-c2noc(=O)[nH]2)cc1 -9.72%, COc1ccc(-c2nc3ccccc3[nH]2)cc1 12.5%, O=C(CCn1c(=O)oc2ccccc21)Nc1nccs1 0.79%, Nc1cc(C2CCCC2)nn1-c1ccccc1 16.1%, Cc1nn(CC(=O)NCCCN2CCOCC2)c(C)c1[N+](=O)[O-] 3.72%, COC(=O)NCc1cc2cc(Cl)ccc2[nH]1 8.05%, O=S(=O)(Nc1ccn(-c2ccccc2)n1)c1ccc(Br)cc1 21.4%, O=S(=O)(N/N=C\C=C\c1ccccc1)c1ccc(Br)cc1 31.2%, Cc1ccc(C(=O)Nc2ccccc2C(=O)N2CC3(C)CC2CC(C)(C)C3)cc1 (stereo unspecified) -0.05%, COc1ccc(C[C@H]2CN3C(=NC[C@@H]3C(C)C)N2C[C@H](C)NC(=O)c2ccc(C)c(Br)c2)cc1 -1.28%, COc1ccc2c(c1OC)C(=O)OC2Nc1nc(-c2cc3cc([N+](=O)[O-])ccc3oc2=O)cs1 (stereo unspecified) 42.4%, COc1ccc2c(c1OC)C(=O)OC2Nc1nc(-c2cc3cc(Br)ccc3oc2=O)cs1 (stereo unspecified) -3.55%, CSc1nsc(SC)c1CO -0.7%, CC(=O)Nc1c(O)nc(SCC(=O)Nc2ccc(C(C)=O)cc2)[nH]c1=O 21.4%, Cc1cccc(NC(=O)CSc2nc3c(c(=O)[nH]2)CCCC3)c1C 12.7%, Cc1cccc(NC(=O)CSc2nc(C)c(Cc3ccccc3)c(=O)[nH]2)c1 -0.73%, Cc1cccc(NC(=O)CSc2nc3c(c(=O)[nH]2)CCC3)c1C 49.7%, Cc1cccc(NC(=O)CSc2nc3nc(C)cc(C)c3c(=O)[nH]2)c1 15.8%, CC(=O)Nc1c(O)nc(SCC(=O)Nc2c(C)cccc2C)[nH]c1=O 13.4%, S=c1[nH]ncn1/N=C/c1cccc(Oc2ccccc2)c1 13.2%, Cc1ccc(CNc2ccc(S(=O)(=O)N3CCOCC3)cc2[N+](=O)[O-])cc1 -4.05%, CCCC1C2C(=O)N(c3ccccc3)C(=O)C2ON1c1ccccc1 (stereo unspecified) -10.4%, CCc1ccc(OC(=O)c2ccn(CC)n2)cc1 2.96%, CCOC(=O)c1c(C)[nH]c(C)c1C(=O)COC(=O)c1ccc(O)cc1 0.26%, O=C(O)c1ccccc1-c1ccccc1C(=O)Nc1ccccc1 -2.4%, Cc1ccc(NC(=O)c2ccccc2-c2ccccc2C(=O)O)cc1C 4.01%, O=C(CSc1nc2ccc(NC(=O)C3CCCCC3)cc2s1)NCC1CCCO1 (stereo unspecified) 2.95%, O=C(Nc1ccc(N2C(=O)C3CCCCC3C2=O)cc1Cl)c1cccs1 (stereo unspecified) -2.37%, Cc1ccc(-n2c(C)cc(C(=O)COC(=O)c3c(C)noc3C)c2C)cc1 0.29%, Cc1cc(C(=O)COC(=O)C2=NNC(=O)CC2)c(C)n1-c1ccccc1 7.43%, Cc1cc(C(=O)COC(=O)c2ccc[nH]c2=O)c(C)n1-c1ccccc1F 8.77%, Cc1ccc(-n2c(C)cc(C(=O)COC(=O)C3=NNC(=O)CC3)c2C)cc1 30.1%, Cc1cc(C(=O)COc2ccccc2C(N)=O)c(C)n1C1CC1 -2.25%, Cc1cc(C(=O)COC(=O)c2ccc(O)cc2)c(C)n1CCc1ccc(F)cc1 13.2%, COCCn1c(C)cc(C(=O)COC(=O)c2ccc[nH]c2=O)c1C 49.1%, Cc1cc(C(=O)COC(=O)c2ccc[nH]c2=O)c(C)n1C 14.9%, CCCn1c(SCC(=O)NC(=O)Nc2ccc(C)cc2C)n[nH]c1=O -6.72%, O=C(Cn1ccc([N+](=O)[O-])n1)NCCc1c[nH]c2ccccc12 -5.35%, C=CCn1c(=O)c2ccccc2n2c(SCC(=O)Nc3sc(C(=O)N(CC)CC)c(C)c3C(=O)OCC)nnc12 1.64%, O=C(N/N=C/c1ccc2c(c1)OCO2)c1cc(-c2ccc(F)cc2)nc2ccccc12 8.91%, CCCCn1nnnc1NCc1ccc(N2CCCC2)cc1 2.89%, COc1cccc(-n2cn[nH]c2=S)c1 -0.99%, O=C(NC1CCCC1)C(c1ccc(N2CCOCC2)cc1)N(Cc1ccco1)C(=O)c1ccco1 (stereo unspecified) 6.04%, Cc1ccc(-n2c(C)cc(C(=O)COc3c(CO)cc(F)cc3CO)c2C)cc1C 11.4%, CCOC(=O)c1cc(C)n(-c2ccc(OC)c(OC)c2)c1C 0.75%, COCC(=O)OCC(=O)c1cc(C)n(-c2ccc(Br)cc2)c1C 1.88%, CCC(=O)OCC(=O)c1cc(C)n(-c2ccc(Br)cc2)c1C 0.2%, COc1cc(C(=O)Nc2ccccc2-c2nnn(CC(N)=O)n2)cc(OC)c1OC -3.22%, C=CCn1c(-c2cccnc2Cl)nc2cc(Cl)c(Cl)cc21 -5.48%, Cc1noc(C)c1C(=O)NCCCc1ccccc1 6.89%, Cc1cc(C(=O)OCC(=O)N2c3ccccc3CC2C)c(C)o1 (stereo unspecified) -1.01%, Cc1cc(C(=O)OCC(=O)N2CC(C)CC(C)C2)c(C)o1 (stereo unspecified) 40.9%, O=C(O)c1cc2c(ccc3ccccc32)o1 6.36%, Cn1c(=O)cc(SCC(=O)NCC2COc3ccccc3O2)c2ccccc21 (stereo unspecified) -4.89%, O=C(CCC1COc2ccccc2O1)NCC1COc2ccccc2O1 (stereo unspecified) 15.9%, Cn1c(=O)oc2cc(S(=O)(=O)N3CCC(C(=O)NCC4COc5ccccc5O4)CC3)ccc21 (stereo unspecified) 3.08%, O=C(Cn1ccc2ccccc2c1=O)NCC1COc2ccccc2O1 (stereo unspecified) 10.9%, Cn1c(C(=O)O)c(CC(=O)Nc2ccc3c(c2)OCCO3)c2ccccc21 -6.24%, Cc1nn(C)c(C)c1S(=O)(=O)N1CCC(C(=O)NCC2COc3ccccc3O2)CC1 (stereo unspecified) 17.1%, O=C(CN1C(=O)C2C3C=CC(C3)C2C1=O)NCc1ccccc1 (stereo unspecified) 18.9%, CCC1Oc2ccc(C)cc2N(CC(=O)NCC2COc3ccccc3O2)C1=O (stereo unspecified) 16.1%, CCOc1ccc(NC(=O)CSc2nc3c([nH]c4ccccc43)c(=O)n2C)cc1 1.51%, CC(C)(C)c1cn(-c2ccccc2)c(=S)[nH]1 1.06%, O=c1c(Cc2ccc(F)cc2)c(O)ccn1Cc1ccc(F)cc1 -0.83%, CS(=O)(=O)N1CCC(C(=O)O)CC1 -6.86%, CCOC(=O)c1c(NC(=O)CC2SC(N)=NC2=O)sc2c1CCC(C)C2 (stereo unspecified) 3.54%, COC(=O)C(NC(=O)C(C)Oc1ccccc1)C(C)C (stereo unspecified) 1.41%, COc1ccc(C2=NN(c3nc(C(=O)O)cs3)C(O)(C(F)(F)F)C2)c(OC)c1 (stereo unspecified) 26.5%, CN(C)S(=O)(=O)c1ccc(Cl)c(NC(=O)COC(=O)c2cc(-c3ccccc3)nc3ccccc23)c1 15.3%, C[C@H](NC(=O)OCc1ccccc1)C(=O)NNC(=O)[C@H](Cc1ccccc1)NC(=O)OC(C)(C)C 12.1%, COc1cc(C2/C(=C(\O)c3cc(C)ccc3C)C(=O)C(=O)N2CCN(C)C)ccc1O (stereo unspecified) -5.88%, Cc1ccc2nc(-c3ccc(NC(=O)CN4CCN(C(=O)c5ccco5)CC4)cc3)sc2c1 4.66%, O=C(CN1C(=O)c2ccccc2C1=O)NCC1CCCO1 (stereo unspecified) 10.2%, O=C(CN1CCN(Cc2ccccc2)CC1)NCC1COc2ccccc2O1 (stereo unspecified) 17%, CC1CCCCC1NC(=O)COC(=O)c1ccc(N(C)C)cc1 (stereo unspecified) -9.99%, CCOC(=O)C1C(=O)NC(N2CCN(CC)CC2)=NC1c1ccccc1 (stereo unspecified) 2.42%, COc1ccc(-c2noc(CSc3nc(N)c(-c4ccccc4)c(=O)[nH]3)n2)cc1OC -5.97%, O=C(CSc1nc(O)c(Cc2ccccc2)c(=O)[nH]1)Nc1ccccc1 51.3%, COc1ccc(-c2noc(CSc3nc(N)c(-c4ccccc4)c(=O)[nH]3)n2)cc1 10.2%, COc1ccc(-n2c(SCC(=O)N3CCOCC3)nc(O)c(Cc3ccccc3)c2=O)cc1 20.3%, COc1ccccc1NC(=O)CSc1nc(O)c(Cc2ccccc2)c(=O)[nH]1 35.1%, COc1ccc(Cc2c(O)nc(SC)n(C(C)=O)c2=O)cc1 -1.99%, Nc1nc(SCC(=O)Nc2ccccc2)[nH]c(=O)c1-c1ccccc1 8.35%, Nc1nc(SCC(=O)Nc2ccc(Cl)cc2)[nH]c(=O)c1-c1ccccc1 13.7%
